Drawing on article PMC11006913, this text covers binding signal for ten sequences.

Test in all cases: PBM; 200 nM protein, PBS
Holding throughout (conditions): dsDNA, one strand shown

In assay [1] the target is HESX1 (Homo sapiens, UniProt Q9UBX0 95-180, R165K).
The target of assay [2] is HESX1 (Homo sapiens, UniProt Q9UBX0 95-180).
Assay [3] deals with PROP1 (Homo sapiens, UniProt O75360 56-141).
For assay [4], the target named is HESX1 (Homo sapiens, UniProt Q9UBX0 95-180, R109Q).
The target in assay [5] is PROP1 (Homo sapiens, UniProt O75360 56-141, R99H).
Assay [6] concerns the target HESX1 (Homo sapiens, UniProt Q9UBX0 95-180, P111T).
For assay [7], the target named is PROP1 (Homo sapiens, UniProt O75360 56-141, F88S).
Assay [8] addresses HESX1 (Homo sapiens, UniProt Q9UBX0 95-180, F115L).
The target in assay [9] is VAX1 (Homo sapiens, UniProt Q5SQQ9 86-172).
The target of assay [10] is VAX1 (Homo sapiens, UniProt Q5SQQ9 86-172, T142I).
The target in assay [11] is VAX1 (Homo sapiens, UniProt Q5SQQ9 86-172, K157R).
Assay [12] deals with ALX3 (Homo sapiens, UniProt O95076 139-225, N203Q).
The target in assay [13] is ALX3 (Homo sapiens, UniProt O95076 139-225).
Assay [14] concerns the target ALX3 (Homo sapiens, UniProt O95076 139-225, L168Q).
Assay [15] addresses ALX3 (Homo sapiens, UniProt O95076 139-225, L168V).
Assay [16] addresses ALX3 (Homo sapiens, UniProt O95076 139-225, N203S).
The target of assay [17] is T1, NKX2-6 (Homo sapiens, UniProt A6NCS4 118-204).
T1 sequence: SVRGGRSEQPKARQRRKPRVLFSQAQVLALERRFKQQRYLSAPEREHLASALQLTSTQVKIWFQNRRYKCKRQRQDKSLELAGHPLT

In another assay the target is PITX2 (Homo sapiens, UniProt Q99697 72-157).
In assay [18] the target is T2, NKX2-6 (Homo sapiens, UniProt A6NCS4 118-204, F151L).
T2 sequence: T1 sequence with F34L

In assay [19] the target is ALX1 (Homo sapiens, UniProt Q15699 118-204, L144V).
The target in assay [20] is ALX1 (Homo sapiens, UniProt Q15699 118-204, L144R).
Assay [21] concerns the target ALX1 (Homo sapiens, UniProt Q15699 118-204).

Changes are numbered by the printed parent chain.

Chain of HESX1 (Homo sapiens, UniProt Q9UBX0 95-180, F115L) (Q9UBX0 95-180 F115L): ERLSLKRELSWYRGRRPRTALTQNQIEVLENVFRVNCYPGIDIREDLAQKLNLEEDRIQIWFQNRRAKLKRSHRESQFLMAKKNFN
Chain of HESX1 (Homo sapiens, UniProt Q9UBX0 95-180, R109Q) (Q9UBX0 95-180 R109Q): as the sequence (Q9UBX0 95-180 F115L) above, with R15Q, L21F counted along it
Chain of HESX1 (Homo sapiens, UniProt Q9UBX0 95-180) (Q9UBX0 95-180): as the sequence (Q9UBX0 95-180 F115L) above, with L21F counted along it
Chain of HESX1 (Homo sapiens, UniProt Q9UBX0 95-180, P111T) (Q9UBX0 95-180 P111T): as the sequence (Q9UBX0 95-180 F115L) above, with P17T, L21F counted along it
Chain of HESX1 (Homo sapiens, UniProt Q9UBX0 95-180, R165K) (Q9UBX0 95-180 R165K): as the sequence (Q9UBX0 95-180 F115L) above, with L21F, R71K counted along it
Chain of PROP1 (Homo sapiens, UniProt O75360 56-141) (O75360 56-141): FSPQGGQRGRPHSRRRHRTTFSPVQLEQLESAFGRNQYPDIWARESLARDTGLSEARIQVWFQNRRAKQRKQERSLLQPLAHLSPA
Chain of PROP1 (Homo sapiens, UniProt O75360 56-141, R99H) (O75360 56-141 R99H): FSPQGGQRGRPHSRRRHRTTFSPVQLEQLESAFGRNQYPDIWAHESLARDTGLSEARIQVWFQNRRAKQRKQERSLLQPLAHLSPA
Chain of PROP1 (Homo sapiens, UniProt O75360 56-141, F88S) (O75360 56-141 F88S): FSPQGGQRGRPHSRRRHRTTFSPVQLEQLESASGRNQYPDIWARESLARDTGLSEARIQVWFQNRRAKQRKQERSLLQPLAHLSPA
Chain of ALX1 (Homo sapiens, UniProt Q15699 118-204, L144V) (Q15699 118-204 L144V): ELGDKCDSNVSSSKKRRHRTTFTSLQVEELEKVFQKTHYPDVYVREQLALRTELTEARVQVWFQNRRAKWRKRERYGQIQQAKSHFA
Chain of ALX1 (Homo sapiens, UniProt Q15699 118-204, L144R) (Q15699 118-204 L144R): as the sequence (Q15699 118-204 L144V) above, with V27R counted along it
Chain of VAX1 (Homo sapiens, UniProt Q5SQQ9 86-172, K157R) (Q5SQQ9 86-172 K157R): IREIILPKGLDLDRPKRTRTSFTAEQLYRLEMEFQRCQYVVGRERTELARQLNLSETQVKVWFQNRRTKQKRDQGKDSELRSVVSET
Chain of ALX3 (Homo sapiens, UniProt O95076 139-225, N203Q) (O95076 139-225 N203Q): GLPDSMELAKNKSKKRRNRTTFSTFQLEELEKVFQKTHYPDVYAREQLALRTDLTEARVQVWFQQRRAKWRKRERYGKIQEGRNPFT
Chain of ALX3 (Homo sapiens, UniProt O95076 139-225, L168V) (O95076 139-225 L168V): as the sequence (O95076 139-225 N203Q) above, with L30V, Q65N counted along it
Chain of ALX3 (Homo sapiens, UniProt O95076 139-225) (O95076 139-225): as the sequence (O95076 139-225 N203Q) above, with Q65N counted along it
Chain of VAX1 (Homo sapiens, UniProt Q5SQQ9 86-172, T142I) (Q5SQQ9 86-172 T142I): as the sequence (Q5SQQ9 86-172 K157R) above, with T57I, R72K counted along it
Chain of ALX1 (Homo sapiens, UniProt Q15699 118-204) (Q15699 118-204): as the sequence (Q15699 118-204 L144V) above, with V27L counted along it
Chain of ALX3 (Homo sapiens, UniProt O95076 139-225, N203S) (O95076 139-225 N203S): as the sequence (O95076 139-225 N203Q) above, with Q65S counted along it
Chain of VAX1 (Homo sapiens, UniProt Q5SQQ9 86-172) (Q5SQQ9 86-172): as the sequence (Q5SQQ9 86-172 K157R) above, with R72K counted along it
Chain of ALX3 (Homo sapiens, UniProt O95076 139-225, L168Q) (O95076 139-225 L168Q): as the sequence (O95076 139-225 N203Q) above, with L30Q, Q65N counted along it

Regarding GCAGCGCA, the binding signal with HESX1 [1] is 6.45 upbm affinity estimate (log intensity, higher = more binding, comparable within an allelic series); in the assay with HESX1 [2], 6.27 upbm affinity estimate (log intensity, higher = more binding, comparable within an allelic series); in the assay with PROP1 [3] it was 6.75 upbm affinity estimate (log intensity, higher = more binding, comparable within an allelic series); with HESX1 [4], 6.54 upbm affinity estimate (log intensity, higher = more binding, comparable within an allelic series); with PROP1 [5], 6.76 upbm affinity estimate (log intensity, higher = more binding, comparable within an allelic series); in the assay with HESX1 [6], 6.47 upbm affinity estimate (log intensity, higher = more binding, comparable within an allelic series). In addition, the binding signal is 6.81 upbm affinity estimate (log intensity, higher = more binding, comparable within an allelic series) with PROP1 [7] and 6.53 upbm affinity estimate (log intensity, higher = more binding, comparable within an allelic series) in the assay with HESX1 [8].

As for CAGAACGC, the binding signal with HESX1 [1] was 6.46 upbm affinity estimate (log intensity, higher = more binding, comparable within an allelic series); with HESX1 [2], 6.44 upbm affinity estimate (log intensity, higher = more binding, comparable within an allelic series); with HESX1 [4] it was 6.49 upbm affinity estimate (log intensity, higher = more binding, comparable within an allelic series); with HESX1 [6], 6.34 upbm affinity estimate (log intensity, higher = more binding, comparable within an allelic series); with HESX1 [8], 6.48 upbm affinity estimate (log intensity, higher = more binding, comparable within an allelic series).

For CGGACAGA, the binding signal with HESX1 [1] was 6.41 upbm affinity estimate (log intensity, higher = more binding, comparable within an allelic series); with HESX1 [2], 6.53 upbm affinity estimate (log intensity, higher = more binding, comparable within an allelic series); with HESX1 [4], 6.49 upbm affinity estimate (log intensity, higher = more binding, comparable within an allelic series); in the assay with HESX1 [6], 6.59 upbm affinity estimate (log intensity, higher = more binding, comparable within an allelic series); with HESX1 [8], 6.58 upbm affinity estimate (log intensity, higher = more binding, comparable within an allelic series).

On to ACAGCGCG, for which the binding signal with HESX1 [1] is 6.46 upbm affinity estimate (log intensity, higher = more binding, comparable within an allelic series); in the assay with HESX1 [2], 6.41 upbm affinity estimate (log intensity, higher = more binding, comparable within an allelic series); with HESX1 [4], 6.49 upbm affinity estimate (log intensity, higher = more binding, comparable within an allelic series); with VAX1 [9], 7.27 upbm affinity estimate (log intensity, higher = more binding, comparable within an allelic series); with HESX1 [6], 6.48 upbm affinity estimate (log intensity, higher = more binding, comparable within an allelic series); with HESX1 [8], 6.44 upbm affinity estimate (log intensity, higher = more binding, comparable within an allelic series). Also, the binding signal is 7.28 upbm affinity estimate (log intensity, higher = more binding, comparable within an allelic series) with VAX1 [10] and 7.22 upbm affinity estimate (log intensity, higher = more binding, comparable within an allelic series) with VAX1 [11].

As to CACCCCCC, the binding signal with HESX1 [1] was 6.39 upbm affinity estimate (log intensity, higher = more binding, comparable within an allelic series); with HESX1 [2], 6.4 upbm affinity estimate (log intensity, higher = more binding, comparable within an allelic series); in the assay with ALX3 [12] it was 7.67 upbm affinity estimate (log intensity, higher = more binding, comparable within an allelic series); in the assay with ALX3 [13], 7.7 upbm affinity estimate (log intensity, higher = more binding, comparable within an allelic series); in the assay with PROP1 [3] it was 6.46 upbm affinity estimate (log intensity, higher = more binding, comparable within an allelic series); in the assay with HESX1 [4] it was 6.54 upbm affinity estimate (log intensity, higher = more binding, comparable within an allelic series). The binding signal was 6.42 upbm affinity estimate (log intensity, higher = more binding, comparable within an allelic series) with PROP1 [5]; 7.45 upbm affinity estimate (log intensity, higher = more binding, comparable within an allelic series) in the assay with ALX3 [14]; 6.38 upbm affinity estimate (log intensity, higher = more binding, comparable within an allelic series) in the assay with HESX1 [6]; 7.59 upbm affinity estimate (log intensity, higher = more binding, comparable within an allelic series) with ALX3 [15]; 6 upbm affinity estimate (log intensity, higher = more binding, comparable within an allelic series) with PROP1 [7]; 6.45 upbm affinity estimate (log intensity, higher = more binding, comparable within an allelic series) in the assay with HESX1 [8]. Besides, in the assay with ALX3 [16], the binding signal is 7.71 upbm affinity estimate (log intensity, higher = more binding, comparable within an allelic series).

With CTGCCAGC, the binding signal in the assay with HESX1 [1] is 6.31 upbm affinity estimate (log intensity, higher = more binding, comparable within an allelic series); in the assay with HESX1 [2] it was 6.34 upbm affinity estimate (log intensity, higher = more binding, comparable within an allelic series); with NKX2-6 [17], 9.39 upbm affinity estimate (log intensity, higher = more binding, comparable within an allelic series); in the assay with PITX2, 8.09 upbm affinity estimate (log intensity, higher = more binding, comparable within an allelic series); with HESX1 [4] it was 6.43 upbm affinity estimate (log intensity, higher = more binding, comparable within an allelic series); in the assay with HESX1 [6] it was 6.51 upbm affinity estimate (log intensity, higher = more binding, comparable within an allelic series). Moreover, the binding signal was 9.37 upbm affinity estimate (log intensity, higher = more binding, comparable within an allelic series) with NKX2-6 [18] and 6.4 upbm affinity estimate (log intensity, higher = more binding, comparable within an allelic series) with HESX1 [8].

Turning to CCGTCGTC, the binding signal with HESX1 [1] is 6.45 upbm affinity estimate (log intensity, higher = more binding, comparable within an allelic series); with HESX1 [2] it was 6.42 upbm affinity estimate (log intensity, higher = more binding, comparable within an allelic series); in the assay with HESX1 [4] it was 6.4 upbm affinity estimate (log intensity, higher = more binding, comparable within an allelic series); with HESX1 [6], 6.44 upbm affinity estimate (log intensity, higher = more binding, comparable within an allelic series); with HESX1 [8], 6.26 upbm affinity estimate (log intensity, higher = more binding, comparable within an allelic series).

On to CTGGGCTC, for which the binding signal with HESX1 [1] is 6.43 upbm affinity estimate (log intensity, higher = more binding, comparable within an allelic series); in the assay with HESX1 [2], 6.41 upbm affinity estimate (log intensity, higher = more binding, comparable within an allelic series); with ALX1 [19], 6.37 upbm affinity estimate (log intensity, higher = more binding, comparable within an allelic series); in the assay with ALX1 [20], 6.38 upbm affinity estimate (log intensity, higher = more binding, comparable within an allelic series); with HESX1 [4], 6.43 upbm affinity estimate (log intensity, higher = more binding, comparable within an allelic series); with HESX1 [6], 6.51 upbm affinity estimate (log intensity, higher = more binding, comparable within an allelic series). The binding signal in the assay with HESX1 [8] is 6.39 upbm affinity estimate (log intensity, higher = more binding, comparable within an allelic series); with ALX1 [21] it was 6.38 upbm affinity estimate (log intensity, higher = more binding, comparable within an allelic series).

Turning to CACCCGGC, the binding signal with HESX1 [1] was 6.47 upbm affinity estimate (log intensity, higher = more binding, comparable within an allelic series); with HESX1 [2], 6.48 upbm affinity estimate (log intensity, higher = more binding, comparable within an allelic series); in the assay with NKX2-6 [17] it was 9.18 upbm affinity estimate (log intensity, higher = more binding, comparable within an allelic series); in the assay with HESX1 [4] it was 6.53 upbm affinity estimate (log intensity, higher = more binding, comparable within an allelic series); with HESX1 [6], 6.47 upbm affinity estimate (log intensity, higher = more binding, comparable within an allelic series); with NKX2-6 [18] it was 9.14 upbm affinity estimate (log intensity, higher = more binding, comparable within an allelic series). Also, the binding signal with HESX1 [8] is 6.3 upbm affinity estimate (log intensity, higher = more binding, comparable within an allelic series).

As for AGCGTTCG, the binding signal with HESX1 [1] is 6.54 upbm affinity estimate (log intensity, higher = more binding, comparable within an allelic series); in the assay with HESX1 [2], 6.5 upbm affinity estimate (log intensity, higher = more binding, comparable within an allelic series); with HESX1 [4], 6.53 upbm affinity estimate (log intensity, higher = more binding, comparable within an allelic series); with HESX1 [6] it was 6.53 upbm affinity estimate (log intensity, higher = more binding, comparable within an allelic series); with HESX1 [8], 6.63 upbm affinity estimate (log intensity, higher = more binding, comparable within an allelic series).
